Screens from PubChem BioAssay.
PvdQ acylase = P. aeruginosa PvdQ acylase inhibitors, primary screen, biochemical, fluorescence, plate reader and imaging, single point | PvdQ acylase [Pseudomonas aeruginosa LESB58] | purified PvdQ acylase | inhibition, % at 10 µM | 340,000 compounds, 0.063% hits; in the data active means inhibition above about 30%, passing the limit was not always enough;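 further: 0% = vehicle neutral wells and 100% = reference inhibitor wells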
DENV2 CPE = inhibitors of DENV2 cytopathic effect, primary screen, cell-based, plate reader, single concentration; AID 651640, 2012; 350,000 compounds, 1.7% hits; DENV2-infected cells, cytopathic effect rescue; CPE inhibition, % at 9.99 µM; in the data active means CPE inhibition above about 20%, passing the limit was not always enough; tested in BHK-21 cells;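 further: 0% = median of neutral control wells and 100% = median of positive control wells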
miR122 inh = miR-122 Renilla sensor signal increase in Huh7, primary screen, miR-122 inhibitor project, cell-based, single point, plate reader; activation (reporter increase), % at 12.5 µM; 340,000 compounds, 0.3% hits; AID 602342, 2012; Huh7 miR-122 Renilla luciferase sensor, 48 h; neutral wells = 0, positive control = 100;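 active means mean replicate activation score at least 90 and every replicate individually at or above 90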;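 further: higher luciferase means less miR-122 activity so hits act as miR-122 inhibitors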
PGC1a acetyl inh = inhibitors of PGC1a acetylation signal, primary screen, cell-based, U2OS, AlphaScreen, inhibitor mode; AlphaScreen anti-acetyl-lysine; with virally co-expressed GCN5 acetyltransferase; inhibition, % at 15.6 µM; 350,000 compounds, 0.17% hits; AID 651687, 2012;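 active means every replicate shows inhibition of at least 40%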;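 further: 0% = neutral control wells and 100% = positive control wells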
Statin myotox sup = suppressors of statin myotoxicity in C2C12 myotubes, primary screen, cell-based, single point, plate reader; C2C12 myotubes + simvastatin, ATP luminescence, 48 h; scaled: DMSO 0, geranylgeraniol control 100; rescue of ATP level, % at 7.49 µM; 330,000 compounds, 0.78% hits; AID 602340, 2012;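 active means mean ATP rescue above about 67%, or every replicate alone reaching that limit, limit read from the data, passing the limit was not always enough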;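 further: myotubes were challenged with 10 µM simvastatin during compound exposure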
The depositor's hits bear a star; x = no result given; [ ] = remark or other dose. Shown are actives, neighbours in structure and some others; about 2.2% of the full set was active somewhere.

SMILES	PvdQ acylase	DENV2 CPE	miR122 inh	PGC1a acetyl inh	Statin myotox sup
NC(=O)CC[C@@H]1NC(=O)[C@H](CO)NC(=O)c2cc([N+](=O)[O-])cc(I)c2OCC[C@@H](C(N)=O)NC1=O	-3	x	-1	1	106*
CCCNC(=O)N1CC2(C1)[C@H](c1ccccc1)[C@H](CO)N2C(=O)C1CCCCC1	x	65*	x	2	x
Cc1ccc(S(=O)(=O)N(C)C[C@@H]2Oc3ccc(NC(=O)CCCN(C)C)cc3CC(=O)N([C@@H](C)CO)C[C@H]2C)cc1	x	-2	-2[16.7 µM]	-2	1
C[C@@H]1CN([C@@H](C)CO)S(=O)(=O)c2ccc(-c3ccccc3)cc2O[C@H]1CN(C)CC1CCCC1	x	39*	11[16.7 µM]	5	-38
CC(=O)N1[C@H](CO)[C@@H](c2ccccc2)C12CN(Cc1nccs1)C2	x	3	x	3	x
CCOC(=O)N1CCN(C(=O)COC(=O)COc2c(C)cc(C)cc2C)CC1	4	0	-1	-10	-13
Cc1cccc(-c2ncc(CN3CCN(C4CCCC4)C(CCO)C3)cn2)c1 (stereo not given)	-6	5	5	3	8
CN(Cc1ccccc1)CC1CCCN(CCc2ccccc2F)C1 (stereo not given)	1	39*	-4	11	4
C[C@H]1CN([C@@H](C)CO)C(=O)c2cc(NC(=O)Cc3ccccc3)ccc2O[C@H]1CN(C)C(=O)NC1CCCCC1	x	-7	-1[16.7 µM]	7	-1
NC(=O)CC(NC(=O)Cc1cccc2ccccc12)c1ccc(N2CCC(N3CCCCC3)CC2)c([N+](=O)[O-])c1 (stereo not given)	-11	23*	-2	4	-11
CC(C)(C)OC(=O)NOCC(=O)N(CC(=O)c1ccccc1)Cc1ccccc1	-5	29*	-4	-9	3
CCCC(NC(=O)Cc1c(C)c2cc3c(C)c(C)oc3c(C)c2oc1=O)C(=O)N[C@@H](Cc1ccccc1)C(=O)O (stereo not given in full)	-2	49*	-1	6	7
COc1ccccc1S(=O)(=O)N[C@@H]1C=C[C@@H](CC(=O)NCc2cccc(F)c2)O[C@@H]1CO	x	2	x	1	2
COc1ccc(CN(C)C[C@H]2Oc3ccc(NS(=O)(=O)c4ccc(F)cc4)cc3CC(=O)N([C@H](C)CO)C[C@@H]2C)cc1	x	-6	x	11	x
CCCNC(=O)Nc1ccc2c(c1)C(=O)N(C)C[C@H](OC)[C@H](C)CN(C)[C@@H](C)CO2	x	101*	-10[16.7 µM]	2	13
CO[C@@H]1CN(C)C(=O)c2cc(NC(=O)Nc3cccc(F)c3)ccc2OC[C@@H](C)N(C)C[C@H]1C	x	5	-1[16.7 µM]	-3	-16
COc1ccc(CN(C)C[C@@H]2OCCCC[C@H](C)Oc3ccc(NS(=O)(=O)c4ccccc4)cc3C(=O)N([C@@H](C)CO)C[C@H]2C)cc1	x	-7	1[16.7 µM]	-2	x
C[C@H](CO)N1C[C@H](C)[C@H](CN(C)S(=O)(=O)c2ccccc2)Oc2c(NC(=O)Nc3cccc4ccccc34)cccc2C1=O	x	-6	x	7	x
CC(C)(C)OC(=O)C[C@H]1C/C=C\C[C@H](CC(=O)N[C@@H](CO)Cc2ccccc2)C(=O)N[C@H](C(C)(C)C)COC1=O	-14	63*	x	x	-37
CC(C)CNC(=O)C1(C)CCCN1C(=O)c1cncc(Br)c1 (stereo not given)	x	26*	-1	-12	-2
C[C@H](NC(=O)C[C@@H]1CC[C@H](NC(=O)c2cccnc2)[C@@H](CO)O1)c1ccccc1	x	2	-10[16.7 µM]	2	-2
CCOc1ccc(NCc2cccn2-c2nnc(N3CCC(C(=O)NCCCN4C(C)CCCC4C)CC3)s2)cc1 (stereo not given)	-17	5	3	-10	102*
C[C@@H]1CN([C@@H](C)CO)C(=O)c2c(c3ccccc3n2C)-c2ccccc2CO[C@H]1CN(C)C(=O)c1ccccc1	x	9	x	-14	x
O=C(Nc1ccc(F)cc1)N[C@@H]1CC[C@@H](CC(=O)N2CCOCC2)O[C@@H]1CO	x	4	-1[16.7 µM]	-5	-6
COc1cccc(OCCCCCCN2CCOCC2)c1	-7	x	10	4	112*
SMILES	PvdQ acylase	DENV2 CPE	miR122 inh	PGC1a acetyl inh	Statin myotox sup
COc1cc(/C=C(\NC(C)=O)C(=O)Nc2ccccc2C)ccc1OC(C)=O	-5	21*	-3	x	x
O=S(=O)(c1ccc(F)cc1)c1snnc1-c1ccccc1	-14	-3	x	x	x
COc1ccc(NC(=O)N(C)C[C@@H]2OCCCC[C@@H](C)Oc3ccc(NC(=O)Nc4ccccc4)cc3C(=O)N([C@@H](C)CO)C[C@H]2C)cc1	x	0	-6[16.7 µM]	10	x
C[C@H]1CN([C@@H](C)CO)C(=O)c2cc(NC(=O)Cn3cnnn3)ccc2O[C@@H]1CN(C)Cc1ccc(C(=O)Nc2ccccc2N)cc1	x	-6	-14[16.7 µM]	-14	39
CC1=CCC[C@@H]2[C@@](C)(CC/C(C)=C/C(=O)O)[C@H](C)CC[C@@]12C	-4	25*	-2	x	19
COc1ccc2c3c([nH]c2c1)[C@@H](CO)N(S(C)(=O)=O)CC31CCN(CC2CCCC2)CC1	x	54*	x	-7	x
Cn1cc([C@]2(O)C(=O)Nc3ccccc32)c2ccccc21	x	31*	x	x	x
COc1ccccc1-c1ccc2c(c1)O[C@H](CN(C)C(C)=O)[C@@H](C)CN([C@@H](C)CO)S2(=O)=O	x	7	72[16.7 µM]	-2	x
O=C(C[C@@H]1CC[C@H]2[C@@H](COC[C@H](O)CN2S(=O)(=O)c2ccccc2F)O1)NCc1ccccc1Cl	x	-16	4[16.7 µM]	-3	-7
C[C@H](CO)N1C[C@H](C)[C@@H](CN(C)Cc2ccc(C(F)(F)F)cc2)Oc2c(NC(=O)c3cnccn3)cccc2C1=O	x	-1	114*[16.7 µM]	13	21
COc1ccc(-c2ccc([C@@H]3[C@H]4CN(C(=O)NC(C)C)CCCCN4[C@H]3CO)cc2)cc1	x	-8	3[16.7 µM]	-11	-12
O=c1oc2ccccc2c(Nc2cccc(O)c2)c1[N+](=O)[O-]	-6	x	29	10	132*
COc1cccc(C(O)c2nc(-c3ccc(N(C)C)cc3)cs2)c1 (stereo not given)	x	-11	-6	-2	10
O=C(C[C@H]1CC[C@@H]2[C@H](COC[C@H](O)CN2C(=O)c2ccccc2F)O1)N1CCOCC1	x	-12	-1[16.7 µM]	-3	-11
C[C@@H]1CCCCO[C@@H](CN(C)C(=O)Nc2ccc3c(c2)OCO3)[C@H](C)CN([C@@H](C)CO)C(=O)c2cc(NC(=O)c3ccccc3)ccc2O1	x	1	10[16.7 µM]	-8	x
COc1cccc(Cn2c(NCc3cccnc3)nc3c2c(=O)n(C)c(=O)n3C)c1	-1	x	3	71*	x
CCOc1cccc(CNc2ccc(O)cc2)c1OCc1ccccc1Cl	-15	x	-8	6	108*
CNC(=O)C[C@@H]1CC[C@H]2[C@H](COc3ccc(NC(=O)Nc4ccc(F)cc4)cc3C(=O)N2C)O1	x	-4	2[16.7 µM]	10	7
CN(C)CCCN(C(=O)c1ccc([N+](=O)[O-])s1)c1nc2cc3c(cc2s1)OCCO3	-12	0	-1	x	6
CCN(CC)c1ccc(NC(=O)c2cc3ccccc3o2)c(C)c1	-4	x	-4	-25	159*
